Out of some 2,500 compounds screened, about 360 (14%) were called active. Only a sample is shown. Values without a mark were called inactive.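 Rule for the calls: active = signal-lowering compounds whose fitted half-maximal concentration AC50 is no higher than ten times their top tested concentration; inconclusive = flat curve with 30 to 70% inhibition, or poor fit; inactive = flat within 30%, signal increase, or AC50 above limit.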
experiment: HRP/luminol detection interference without ALR, dose response, artefact control for ALR inhibitor project, biochemical, luminescence, no ALR or DTT, cherry-pick (AID 540356); conditions: HRP/H2O2 luminol luminescence counterscreen; series mostly up to 10 µM; activity change, negative = inhibition: at the top concentration;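 for activity change, negative = inhibition: 0% = median of neutral control wells and -100% = median of quercitin 100 µM wells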

In order of falling “activity change, negative = inhibition” value:
1. COc1ccccc1NS(=O)(=O)c1cc([N+](=O)[O-])ccc1N/N=C/c1c[nH]c2ccccc12  3.54%
2. Cc1cc(C(=O)NNc2ccc(F)cc2F)no1  2.69%
3. COC(=O)c1sccc1NC(=O)c1cc(C)on1  2.59%
4. NC(=O)c1ccc(CSc2nc3ccccc3s2)cc1  2.17%
5. Cc1nc(SCc2cccnc2)[nH]c(=O)c1C  1.87%
6. Cc1cc(Oc2ncccc2[N+](=O)[O-])c2cc(Cl)ccc2n1  0.22%
7. COc1cccc(NC(=O)CN2CCN(c3ccc(F)cc3)CC2)c1  0.116%
8. Cn1c(CNS(=O)(=O)c2ccc(Br)cc2)n[nH]c1=S  -0.165%
9. Fc1ccc(CN2C3=NCCN3c3ccccc32)cc1  -0.206%
10. CC(C)c1ccc(NC2CCCN(C(=O)CCCn3cncn3)C2)cc1 (configuration not stated)  -0.691%
11. Cc1ccc(NC2CCCN(C(=O)c3cc4ncccn4n3)C2)cc1C (configuration not stated)  -0.727%
12. COc1ccccc1-n1cnc2cc(NCc3ccccc3O)ccc21  -0.965%
13. CNc1nnc(CSc2nc3ccccc3s2)s1  -0.989%
14. CN(CC(=O)N1CCN(c2ccccc2)CC1)S(=O)(=O)c1cnc[nH]1  -1%
15. Cc1cccc(Oc2ccc3c(c2)cc(C(=O)O)n3C)c1  -1.07%
16. Cn1cccc1CC(=O)N/N=C/c1ccc([N+](=O)[O-])cc1  -1.17%
17. O=[N+]([O-])c1ccc(-c2cn(-c3ccccc3F)c(=S)[nH]2)cc1  -1.24%
18. Cc1ccc(C(=O)Nc2cccc([N+](=O)[O-])c2)cc1S(=O)(=O)Nc1ccc(C(=O)O)cc1  -1.41%
19. CN(CCCNC(=O)c1cccc(N2CCCC2=O)c1)c1ccccc1  -1.85%
20. O=C1CS/C(=N/N=C/c2ccco2)N1Cc1ccc(F)cc1  -1.89%
21. Cc1ccc(N/N=C2/CCCNC2=O)cc1  -2.46%
22. CCN(CC)c1ccc(/C=N/NC(=O)c2ccco2)c(O)c1  -2.67%
23. CNC(=O)c1cc(Nc2nnc(-c3ccc(O)cc3)c3ccccc23)ccc1OC  -3.44%
24. CCN(CC)CCCN(C(=O)c1cccc(C)c1)c1nc(-c2ccc(OC)cc2)cs1  -3.71%
25. CC(C)c1ccc(NC2CCCN(C(=O)C3=NN(C)C(=O)CC3)C2)cc1 (configuration not stated)  -5.77%
26. CCCn1c(CCC(=O)O)ccc1-c1cccs1  -6.04%
27. COc1cccc(/C=N/NC(=O)CC2C(=O)NN=C2C)c1O (configuration not stated)  -6.48%
28. COc1cc(/C=N/Nc2nc(=O)[nH]nc2C)ccc1O  -6.83%
29. O=C(NNc1c2ccccc2nc2ccccc12)c1ccc(O)cc1O  -6.84%
30. COc1ccc(OC)c(CNc2ccc3c(c2)nc(C)n3C)c1  -7.25%

For Cc1cc(C(=O)NNc2ccccc2F)no1, the AC50 was 8.51 µM (active).
For CC1C(=O)NN=C1C(=O)N/N=C\c1ccc(O)cc1O (configuration not stated), the AC50 was 8.82 µM (active).
